Legend:
ETS1 [1] = target: T1, ETS1 (UniProt P14921); experiment: ETS1 binding intensity (PBM fluorescence), ETS1 alone (arbitrary fluorescence units); higher = stronger binding; conditions: ETS1 concentration 1 nM; RUNX1 concentration 0 nM
T1 sequence: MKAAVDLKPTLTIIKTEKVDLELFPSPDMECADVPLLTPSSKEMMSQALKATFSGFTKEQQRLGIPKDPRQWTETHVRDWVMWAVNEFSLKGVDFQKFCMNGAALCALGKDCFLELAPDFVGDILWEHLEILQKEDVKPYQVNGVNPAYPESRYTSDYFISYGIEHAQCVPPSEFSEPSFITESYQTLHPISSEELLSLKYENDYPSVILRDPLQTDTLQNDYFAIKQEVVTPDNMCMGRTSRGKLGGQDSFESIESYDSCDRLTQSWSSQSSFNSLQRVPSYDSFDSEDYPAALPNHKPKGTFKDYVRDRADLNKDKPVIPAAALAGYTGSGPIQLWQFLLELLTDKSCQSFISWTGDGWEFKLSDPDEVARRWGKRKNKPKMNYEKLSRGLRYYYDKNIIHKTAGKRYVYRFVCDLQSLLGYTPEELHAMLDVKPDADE

RUNX1 [2] = target: RUNX1 (UniProt Q01196); experiment: RUNX1 binding intensity (PBM fluorescence), RUNX1 alone (arbitrary fluorescence units); higher = stronger binding; conditions: RUNX1 concentration 2 nM; ETS1 concentration 0 nM
Chain of RUNX1 (Q01196 whole entry): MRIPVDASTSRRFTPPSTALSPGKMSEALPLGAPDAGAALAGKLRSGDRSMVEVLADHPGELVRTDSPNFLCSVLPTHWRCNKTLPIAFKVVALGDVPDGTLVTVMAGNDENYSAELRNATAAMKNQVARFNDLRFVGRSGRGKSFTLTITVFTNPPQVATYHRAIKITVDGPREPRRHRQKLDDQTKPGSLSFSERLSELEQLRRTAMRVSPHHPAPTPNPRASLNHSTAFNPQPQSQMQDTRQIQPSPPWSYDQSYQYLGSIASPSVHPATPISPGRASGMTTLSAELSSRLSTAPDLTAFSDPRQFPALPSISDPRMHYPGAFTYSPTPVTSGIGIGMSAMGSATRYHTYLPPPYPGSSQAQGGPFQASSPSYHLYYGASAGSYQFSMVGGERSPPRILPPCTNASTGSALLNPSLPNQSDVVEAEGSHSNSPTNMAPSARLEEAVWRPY
Description: (§1)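 Cooperative gcPBM on 36-bp genomic probes with neighbouring ETS1 and RUNX1 sites. Recombinant human RUNX1 (2 nM) was incubated alone or with ETS1 (25 nM) and detected with anti-RUNX1 antibody plus Alexa488 secondary. Values are medians over 4 replicate spots; the RUNX1+ETS1 data were normalised to the RUNX1-only data. The probes sit in constant array flanks that are not printed.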

ETS1 [3] = target: T1, ETS1; experiment: ETS1 binding intensity (PBM fluorescence) in presence of RUNX1, normalised to ETS1-only experiment (arbitrary fluorescence units); higher = stronger binding; conditions: ETS1 concentration 1 nM; RUNX1 concentration 25 nM
RUNX1 [4] = target: RUNX1 (UniProt Q01196); experiment: RUNX1 binding intensity (PBM fluorescence) in presence of ETS1, normalised to RUNX1-only experiment (arbitrary fluorescence units); higher = stronger binding; conditions: RUNX1 concentration 2 nM; ETS1 concentration 25 nM
Description: as §1
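For RUNX1 binding intensity (PBM fluorescence) in presence of ETS1, normalised to RUNX1-only experiment in this document: Full-length recombinant human ETS1 or RUNX1 bound to double-stranded 36-bp genomic probes on microarrays, detected by protein-specific primary antibody and Alexa488 secondary, spot fluorescence as median of four replicate spots.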
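For RUNX1 binding intensity (PBM fluorescence), RUNX1 alone in this document: Full-length recombinant human RUNX1 bound to double-stranded 36-bp genomic probes on a high-density microarray, scored as Alexa488 fluorescence per spot via anti-RUNX1 antibody, median of four replicate spots.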

Row | Sequence | ETS1 binding intensity (ETS1 [1]) | RUNX1 binding intensity (RUNX1 [2]) | ETS1 binding intensity (ETS1 [3]) | RUNX1 binding intensity (RUNX1 [4])
1 | GGGAACTCACACCGGAAACCACAGAACCAAGAGTGG | 7140 | 3800 | 16300 | 6540
2 | GCACGCCATCGAGGAAGTGGGTTTACTGTGTATTTC | 916 | 723 | 1110 | 934
3 | GACGGGAGCACCGGAAGCGGTCTTTCCCCGAGCGGA | 12900 | 736 | 12500 | 2370
4 | GGGCAGCAGCAGACCGGAAACCACAGCCGACTAAGA | 10700 | 1160 | 29500 | 3330
5 | GCTCCGCTTCCGGGAGGCGGGGCTTCTGCGGGTTCC | 698 | – | 2520 | 1710
6 | CTAACAGCAGGAAGTGCTTGGTGGTTTAGCACCTCA | 2990 | – | 7150 | 1180
7 | AGGGTGTGGAGGAAGTGGCTTACAACCACTTTGTCT | 1270 | 764 | 1500 | 1090
8 | ATGGGGAACGGGAAATACGGCGGGAACCACAATCGC | 734 | 777 | 1700 | 1020
9 | TGCCTCCTCGTCACAGGATGTGGTCGCTGCACCCTG | 5200 | – | 16000 | 1700
10 | ACATTCTTCCGGTTGGACCTCCGCGGTCAGCGCTGT | 871 | 1110 | 1710 | 3220
11 | GGCTGCAGGAAGTGGGAAGGTGTGGCTTTGAGTCTC | 1830 | – | 2460 | 1820
12 | CCACCACTCTAAGCAGGATGCGGTGCGACCCAAGAG | 1390 | 815 | 2470 | 972
13 | GGGTCCTTCCGGGTTTTGTGTCGAATCTGCGGCGGC | 486 | – | 395 | 1720
14 | ACTTCACTTCCCAACCTCCCCTGTGGTTAGGTGTGG | 365 | 1040 | 548 | 1220
15 | GAGCTGCTCCGGAAGGGTGGTGTGTGGTCAACCTTG | 759 | 876 | 1520 | 1050
16 | GGCTTCCGGCGGGGTACCCTCCTCTGTGGGCGGGGC | 563 | – | 572 | 1750
17 | GCCGATGAGGAAGTGAGGGCCAACCACACTGCTCAG | 544 | 878 | 673 | 749
18 | CTCCGCCTTTCACTTCCTAGTAACCGCCCTCCCTTG | 522 | 2190 | 647 | 2400
19 | AAACCCCAAACAGGAAGTGGTAAAGCAACCTGCATC | 11200 | 826 | 16400 | 7980

Row | Sequence | ETS1 binding intensity (ETS1 [1]) | RUNX1 binding intensity (RUNX1 [2]) | ETS1 binding intensity (ETS1 [3]) | RUNX1 binding intensity (RUNX1 [4])
20 | GCCCCAGCGTTTCCTCTTACCCACAATGCCCCGCCC | 794 | – | 869 | 2330
21 | TGATAAAACACAGGATGTGGTAAGGGAGCTGGCCAA | 3350 | 682 | 14200 | 4550
22 | CTGGAGAGGATGTGGCCCCAGTGTGGTTCTGTAACT | 610 | 837 | 776 | 1170
23 | CCAGCTACACAGGATGCTGCGGTGGGCGGAATGCTC | 2160 | – | 9170 | 1970
24 | GGCGCGGGCTGCTTCCGGTCTGCGGGCCTGAGGAGG | 5650 | – | 5010 | 1770
25 | TGAGCAAGTTCCTTCCTGTCTGTGGTCCAGGGTTTA | 757 | – | 881 | 1510
26 | TCCCCTTTCCGGGAAGGGTTGGGGATCTGACCACGT | 437 | 728 | 498 | 1320
27 | CTCCGGCGGAAGTTGTCTCTTCGCCGCCGCCGCAGC | 3590 | – | 5200 | 1690
28 | TACCTACATCCTGCCACCACCCGAGGGGACCGCAAG | 496 | 1050 | 974 | 2810
29 | AGGGAAGCAGGAAGTGACTGCGGGAGTGGAGCCGGC | 3920 | 677 | 3540 | 1080
30 | AGAACAAAACAGGAAATAGTGGTTTGCAAAAATATA | 5780 | 736 | 8400 | 1730
31 | TCACCTCATCACAGGAAACCGCGAGCACCTCCTCCT | 2180 | 1610 | 5440 | 1770
32 | AGCAGCTGCCAGAGGAAGTCTGCGGTCGGAACAGGC | 1260 | – | 10800 | 3400
33 | CCGATTTCCCCGGACGTGGTGAGACCGCGCTTCGTC | 591 | 835 | 855 | 1280
34 | TTACAATCATTTCCTCTCTGTGGTTTGGTGACAAAT | 722 | – | 2000 | 3180
35 | TCGCCCGCCGCTTCCTGTCGCGGCGCCGCAGAGGCC | 1740 | – | 1890 | 3000
36 | ACACACTGACTTCCTGTTGTGGGAGATAAAGTGTGG | 2500 | – | 2780 | 1730
37 | CAACACAGGATGTGCAGTATTATACCGCAAAGCACT | 1710 | – | 6950 | 2070
38 | ATTTCCATTTCCGGACTCTTCTCCTGCCCGCAGGGC | 2270 | – | 3560 | 3660

Reference: the supplement of paper PMC10681739
